Screening results (PubChem)
Rows were chosen to be rich in hits. Some 3.4% of all compounds tested hit in one or more screens of this group.
FBW7 act: FBW7 E3 ligase activators, primary screen, biochemical, AlphaScreen, human; F-box/WD repeat-containing protein 7 (Homo sapiens), Q969H0; AlphaScreen FBW7–phospho-cyclin E peptide binding, activator screen; 650,000 tested, 0.13% active; normalized activity (activation), % at 26.1 µM; AID 1259310, 2017; in the data active means normalized activity above about 1.9%;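 further: purified mutant Fbw7 with reduced substrate affinity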
Target sequence (Q969H0 whole entry, looked up): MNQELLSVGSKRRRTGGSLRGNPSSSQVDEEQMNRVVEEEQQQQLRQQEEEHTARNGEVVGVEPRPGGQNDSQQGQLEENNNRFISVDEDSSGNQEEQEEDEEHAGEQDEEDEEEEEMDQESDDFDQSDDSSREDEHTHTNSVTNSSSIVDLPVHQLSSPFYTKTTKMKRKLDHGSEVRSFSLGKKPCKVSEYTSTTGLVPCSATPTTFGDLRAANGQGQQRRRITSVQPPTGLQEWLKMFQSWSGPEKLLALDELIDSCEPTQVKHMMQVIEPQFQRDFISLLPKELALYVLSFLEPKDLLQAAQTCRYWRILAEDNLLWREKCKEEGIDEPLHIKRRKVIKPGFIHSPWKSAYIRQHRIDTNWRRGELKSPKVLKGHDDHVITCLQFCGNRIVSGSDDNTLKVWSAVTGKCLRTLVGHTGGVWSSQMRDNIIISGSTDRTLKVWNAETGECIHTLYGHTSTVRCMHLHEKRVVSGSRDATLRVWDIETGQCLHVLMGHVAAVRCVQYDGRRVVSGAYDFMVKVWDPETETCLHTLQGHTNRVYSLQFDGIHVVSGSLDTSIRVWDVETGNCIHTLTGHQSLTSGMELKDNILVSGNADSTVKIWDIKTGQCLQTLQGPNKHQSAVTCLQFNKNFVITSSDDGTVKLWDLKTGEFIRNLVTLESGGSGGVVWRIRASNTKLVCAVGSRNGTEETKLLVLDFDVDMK
MITF inh: MITF inhibitors, primary screen, biochemical, AlphaScreen, human. AlphaScreen MITF homodimerization, bead proximity signal. inhibition, % at 2.6 µM. 650,000 tested, 0.91% active. AID 1259374, 2018; in the data active means inhibition above about 50%;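 further: 0% = vehicle wells with protein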
GPR151 activ: activators of human GPR151, primary screen, cell-based, PathHunter beta-arrestin, luminescence; G-protein coupled receptor 151 (Homo sapiens), Q8TDV0; PathHunter beta-arrestin GPR151 cells; activation, % at 11.2 µM; 650,000 tested, 1% active; AID 1508602, 2020; in the data active means activation above about 4.9%;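 further: 0% = median of compound wells and 100% = cells with positive control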
TEAD-YAP inh: TEAD-YAP interaction inhibition, primary screen, TEAD-YAP interaction inhibitor project, luminescence, HEK-TIYL cells; AID 1259422, 2018; inhibition, % at 9.12 µM; 640,000 tested, 1.4% active; TEAD-Gal4/YAP UAS-luciferase luminescence; in the data active means inhibition above about 32%;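 further: 0% = median of test compound wells and 100% = reference inhibitor wells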
GPR151 confirm: GPR151 activators, triplicate retest, confirmation, cell-based, PathHunter beta-arrestin, luminescence; shares compounds with GPR151 activ; GPR151 PathHunter beta-arrestin cells, 90 min; % of EA-reagent control over plate median; activation, % at 11.2 µM; 6,700 tested, under 10 active; AID 1508609, 2020;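 active means mean percent activation across replicates above the confirmation screen cutoff of 4.91%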
GPR119 counter: GPR119 activators in beta-arrestin cells, counter-screen for GPR151 activator project, cell-based, PathHunter beta-arrestin, luminescence, triplicate | shares compounds with GPR151 activ | 90 min; 0 = compound-well median, 100 = enzyme-acceptor control | activation, % at 11.2 µM | 6,700 tested, 0.3% active;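 active means mean percent activation in the counterscreen above 29.09%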;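 further: counterscreen on off-target GPR119 to flag nonselective hits from the GPR151 activator screen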
The depositor's hits bear a star; ! = not confirmed by another sample.

Screening COc1ccc2nc(SCC(=O)Nc3ccc(N4CCOCC4)cc3)c(C#N)cc2c1 returned FBW7 act 0.0, MITF inh -3.4, GPR151 activ 2.0 and TEAD-YAP inh 7.1.
Nc1cccc(N2C(=O)c3cccc(N)c3C2=O)c1 was read as FBW7 act 0.0, MITF inh -1.7, GPR151 activ 0.2 and TEAD-YAP inh 6.0.
`CN1CCN(c2ccccc2NC(=O)c2ccc([N+](=O)[O-])cc2Cl)CC1` gave FBW7 act 0.7, MITF inh 21.5, GPR151 activ -2.1 and TEAD-YAP inh -8.2.
COC(=O)[C@@H]1CCCN1Cc1ccc2c(c1)CN(Cc1c[nH]c3ccccc13)CCO2 was read as FBW7 act 0.1, MITF inh 9.2, GPR151 activ 6.9*, TEAD-YAP inh -3.9, GPR151 confirm 0.1 and GPR119 counter 1.2.
Screening O=C(NCc1cccs1)C1(c2ccccc2)CC1 returned FBW7 act -0.1, MITF inh 5.3, GPR151 activ 8.6*, TEAD-YAP inh 2.1, GPR151 confirm 0.0 and GPR119 counter 3.2.
Screening COc1cccc(/C(C)=N/NS(=O)(=O)c2ccc(Cl)cc2)c1 returned FBW7 act -0.1, MITF inh -23.3, GPR151 activ 5.3*, TEAD-YAP inh -2.0, GPR151 confirm 1.0 and GPR119 counter 18.4.
CC(C)Nc1ncnc2c1c(-c1ccccc1)cn2-c1ccc(Br)cc1 was read as FBW7 act -0.2, MITF inh 1.2, GPR151 activ 5.4*, TEAD-YAP inh 1.4, GPR151 confirm -1.4 and GPR119 counter 0.3.
For CC(=O)N1CCSc2cc(S(=O)(=O)Nc3ccc(Cl)cc3)ccc21 the results were FBW7 act -0.1, MITF inh 1.5, GPR151 activ 5.0*, TEAD-YAP inh 3.8, GPR151 confirm 0.2 and GPR119 counter 2.2.
For CS(=O)(=O)N1N=C(c2ccc3nccnc3c2)CC1c1ccccc1 (centres undefined) the results were FBW7 act -0.1, MITF inh 5.0, GPR151 activ 5.0*, TEAD-YAP inh -13.2, GPR151 confirm -0.8 and GPR119 counter -13.3.
CC1(C)CC(=O)C([N+](=O)[O-])=C(NCc2ccccc2)C1 was read as FBW7 act 0.2, MITF inh 1.2, GPR151 activ -0.2 and TEAD-YAP inh 2.0.
Screening C/C(=C\C(=O)c1ccc(Br)cc1)Nc1ccc(O)cc1 returned FBW7 act -0.2, MITF inh 3.5, GPR151 activ 2.2 and TEAD-YAP inh 3.1.
Screening CCn1c2ccccc2n2c(=O)n(CC(=O)NCC3COc4ccccc4O3)nc12 (centres undefined) returned FBW7 act 1.0, MITF inh -4.6, GPR151 activ 7.5*, TEAD-YAP inh 13.2, GPR151 confirm 2.3 and GPR119 counter 7.2.
Screening O=C(/C=C/c1ccc([N+](=O)[O-])cc1)N1CCCc2ccccc21 returned FBW7 act 0.2, MITF inh 27.9, GPR151 activ 0.6 and TEAD-YAP inh -7.3.
CC1(C)Cc2c(C#N)c(N3CCCC3)nc(-c3ccco3)c2CO1 was read as FBW7 act 0.0, MITF inh -4.0, GPR151 activ 11.6*, TEAD-YAP inh 0.4, GPR151 confirm 0.8 and GPR119 counter 3.7.
N=C1/C(=C/c2cccc(OCCOc3ccccc3Cl)c2)C(=O)N=C2SC(C(F)(F)F)=NN12 was read as FBW7 act 0.1, MITF inh 8.2, GPR151 activ -0.2 and TEAD-YAP inh -31.2.
`COc1ccc(/C(N)=N/OC(=O)/C=C/c2ccccc2Cl)cc1` gave FBW7 act -0.1, MITF inh 3.4, GPR151 activ 2.4 and TEAD-YAP inh -11.9.
CCOC(=O)C1(CC2CC2)CCN(S(=O)(=O)c2cc(C)sc2C)CC1 was read as FBW7 act 0.3, MITF inh 11.4, GPR151 activ 6.3*, TEAD-YAP inh 4.7, GPR151 confirm -0.5 and GPR119 counter 1.1.
Screening CCOc1ccc(CN2CCNC(=O)C2CC(=O)NCC2(c3ccccc3)CCCC2)cc1 (centres undefined) returned FBW7 act 0.0, MITF inh -6.5, GPR151 activ 8.0*, TEAD-YAP inh 14.4, GPR151 confirm -1.4 and GPR119 counter -18.5.
`N#Cc1cc2c(ccc3ccccc32)oc1=N` gave FBW7 act -0.1, MITF inh -9.0, GPR151 activ 6.1*, TEAD-YAP inh -4.3, GPR151 confirm -1.2 and GPR119 counter -13.1.
`Cc1cc(C)c2nc(SCC(=O)Nc3cc(C(N)=O)cc(C(N)=O)c3)cc(C)c2c1` gave FBW7 act 0.1, MITF inh -12.4, GPR151 activ 0.1 and TEAD-YAP inh -11.2.
COc1ccc(-c2[nH]nc3nc(-c4ccc(N5CCN(C)CC5)nc4)ccc23)cc1OC was read as FBW7 act 0.7, MITF inh 19.9, GPR151 activ 0.9 and TEAD-YAP inh -44.0.
`N#CCn1cnc2c(nnn2-c2cccc(F)c2)c1=O` gave FBW7 act -0.1, MITF inh -3.5, GPR151 activ 6.1*, TEAD-YAP inh 9.7, GPR151 confirm -0.3 and GPR119 counter -6.6.
Screening CC(NC(=O)c1cnc2scc(C(C)(C)C)n2c1=O)c1ccccc1 (centres undefined) returned FBW7 act -0.2, MITF inh -1.8, GPR151 activ 7.4*, TEAD-YAP inh 3.7, GPR151 confirm 1.3 and GPR119 counter 5.5.
`CCN(C(=S)NCCOC)c1cccc2ccccc12` gave FBW7 act 0.8, MITF inh 15.7, GPR151 activ 13.5*, TEAD-YAP inh -6.1, GPR151 confirm -1.7 and GPR119 counter -13.3.
For CCOC(=O)c1c(C)oc2ccc(OCC(=O)O)cc12 the results were FBW7 act 0.2, MITF inh 14.1, GPR151 activ 0.3 and TEAD-YAP inh 4.4.
`COC1=CC(=O)C[C@@H](C)[C@]12Oc1c(Cl)c(OC)cc(OC)c1C2=O` gave FBW7 act 0.1, MITF inh -6.7, GPR151 activ 5.4*!, TEAD-YAP inh 42.9*!, GPR151 confirm 0.4 and GPR119 counter 2.0.
COc1ccc(NC(=S)N2CCN(Cc3ccc4c(c3)OCO4)CC2)cc1 was read as FBW7 act 0.4, MITF inh 15.4, GPR151 activ -0.7 and TEAD-YAP inh -9.7.
For CC(=O)Nc1ccc(Nc2nc(N3CCN(c4ccccn4)CC3)nc3c2ncn3-c2ccccc2)cc1 the results were FBW7 act -0.2, MITF inh 3.9, GPR151 activ 3.7 and TEAD-YAP inh 22.3.
